Results published in PubChem BioAssay AID1259415 (National Center for Advancing Translational Sciences (NCATS), 2018).
Among all 410,000 compounds or so, about 18,000 (4.4%) were called active. Not shown: some 7% with an inconclusive outcome. For the sample, actives were picked, then their nearest neighbours and some compounds at random. Values without a mark were called inactive. Rule as the data show it: active = activity change below about -60%; inconclusive = no clear call, values can overlap the other calls; inactive = above about -39%.

Assay: qHTS Assay for inhibitors of the human cytomegalovirus (HCMV)
Conditions: HFF cells, HCMV-luciferase reporter, 72 h; at 57.5 µM; hits give low values
In short: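 Human foreskin fibroblasts infected with luciferase-reporter HCMV at MOI 1 PFU/cell, compounds at two doses. Luciferase measured 72 h post infection; normalized to buffer-only basal and Salinomycin (10uM) controls.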
% is scaled to controls: 0 for no effect and ±100 for the full control effect.

Compound | activity change, negative = inhibition
Cc1ccc2oc(=O)c3cnn(CC(=O)NCc4ccccc4Cl)c3c2c1 | -4.14%
O=C(/C=C/c1ccc(Cl)c([N+](=O)[O-])c1)c1cccnc1 | -80.5% (active)
COc1ccc(S(=O)(=O)N2CCN(C(=O)c3cccs3)CC2)cc1OC | 1.26%
Cc1nc2c(C(=O)NCc3ccc4c(c3)OCO4)c[nH]n2c(=O)c1Cc1ccccc1F | -7.59%
Cn1c(=O)n(C)c2cc(S(=O)(=O)Nc3ccc(F)cc3)ccc21 | 41.5%
Cc1cc(C)c(NC(=O)c2cc3sc(Cl)cc3n2C)c(C)c1 | -0.202%
CC1COC2C(O1)N(S(C)(=O)=O)CCN2S(C)(=O)=O (stereo not drawn) | 17.4%
COc1ccc2c(Sc3ccc(C)cc3)c(C(=O)NC(C)c3ccccc3)[nH]c2c1 (stereo not drawn) | -4.72%
COc1cccc(CNCCSc2nnnn2C)c1OCc1ccccc1Cl | -75.4% (active)
Clc1ccc(-n2nnnc2-c2cnc(-c3ccccn3)nc2-c2cccs2)cc1 | -103% (active)
O=C(/C=C/c1ccc(OCc2c(F)cccc2Cl)cc1)N1CCOCC1 | -85.8% (active)
COc1ccc(OC)c(CNC(=O)CN2C(=O)CCn3nc(-c4cn(C)c5ccccc45)cc32)c1 | 3.11%
Cc1ccc(-c2nc3ccccn3c2Nc2c(C)cccc2C)o1 | -20.4%
Cn1c(=O)c(C(=O)O)nn(-c2ccccc2)c1=O | -0.182%
Cc1ccc(NC(=O)N2CCC(c3nc4c(nnn4Cc4c(F)cccc4Cl)c(=O)[nH]3)CC2)cc1 | -65.5% (active)
Cc1c(NC(=O)Nc2ccc(F)c(Cl)c2)c(=O)n(-c2ccccc2)n1C | 1.88%
COc1cc(/C=C/c2ccc(/C=C/c3cc(OC)c(OC)c(OC)c3)cc2)cc(OC)c1OC | -35.4%
CCOC(=O)c1c(C)[nH]c(C)c1S(=O)(=O)NCC(=O)NCc1cccc(C)c1 | -20.2%
COc1cc(Cl)c(NC(=O)C(NS(=O)(=O)c2cccs2)C(C)C)c(OC)c1 (stereo not drawn) | -10.2%
O=C(CSc1nccn1Cc1ccc(F)cc1)NCc1ccccc1 | -14.9%
CCOc1ccc(NC(=O)C2CCN(S(=O)(=O)c3cc(-c4noc(C)n4)ccc3C)CC2)cc1 | 10.9%
Cc1ccc(-n2cc3ccc([N+](=O)[O-])cc3n2)cc1 | 46.8%

Compound | activity change, negative = inhibition
C[C@H]1Cn2cnc(C(=O)N[C@H](C)c3ccccc3)c2C(=O)N1 | -3.07%
Cc1cc(NC(=O)c2ccc(-c3ccc(Cl)cc3)o2)cc(-c2nc3ncccc3o2)c1O | 5.53%
COc1ccc(/C=N/Nc2ccccc2C(=O)O)cc1 | -64.5% (active)
CN(C)CCCN(C(=O)c1ccc(S(=O)(=O)N2CCCCCC2)cc1)c1nc2ccc(Br)cc2s1 | -66.2% (active)
COC(=O)/C=C\C(=O)Nc1cccc([N+](=O)[O-])c1 | -87.4% (active)
O=C(NC1C2CC3CC(C2)CC1C3)c1ccc(N2CCNCC2)c([N+](=O)[O-])c1 (stereo not drawn) | 6.12%
CCCn1c2ccccc2c2cnn(CC(=O)N(CC)c3cc(C)ccc3C)c(=O)c21 | -37.8%
Cc1ccc(NC(=O)CN2CCCCC2)c2c1CC(C)(C)O2 | -63% (active)
COc1cc(NC(=O)c2noc3c2CSc2ccccc2-3)cc(OC)c1OC | 40.1%
O=C(CSc1nccn1C1CCCC1)Nc1cc(C(F)(F)F)ccc1Cl | -87.5% (active)
CN1CCC(CN)(N2CCN(c3ccccc3)CC2)CC1 | -78.1% (active)
CCn1c2c(c(=O)n3ncc(C(=O)N4CCN(c5ccccc5)CC4)c13)CN(Cc1ccc(OC)cc1)CC2 | 17.6%
CCn1c(-c2ccncc2)n[nH]c1=S | -21.8%
O=C(CSc1nc(=O)[nH]c2c1CCCC2)Nc1cc(C(F)(F)F)ccc1Cl | -20.6%
O=C(O)CCc1cccnc1 | -25.2%
Cc1ccccc1N1CC(C(=O)Nc2ccc3c(c2)OCO3)CC1=O (stereo not drawn) | 31.2%
Cc1ccc(C)c(-n2nnnc2SCC(=O)c2c(N)n(C)c(=O)n(C)c2=O)c1 | -19.3%
O=S(=O)(c1ccc2nc(NCc3ccccc3Cl)ccc2c1)N1CCCCC1 | -22.2%
Cc1ccc(-c2nc(S(=O)(=O)c3ccc(C)cc3)c(N3CCCCCC3)o2)cc1 | -3.36%
COc1ccc(/C=C/C(=O)Nc2ccc(C)cc2)cc1S(=O)(=O)N1CCOCC1 | -73.1% (active)
COc1ccc(OC)c(CCNC(=O)CCCn2c(=O)c3cccn3c3cccnc32)c1 | 6.58%
Cc1ccc(N(CC(=O)NCC(C)c2ccccc2)S(=O)(=O)N(C)C)cc1 (stereo not drawn) | -6.91%

Compound | activity change, negative = inhibition
CC(=O)Nc1ccc(CC#N)cc1 | 26.2%
COc1cc(OC)c(NC(=O)N2CC3CCCN3c3ccccc32)cc1Cl (stereo not drawn) | -10.2%
COc1ccc(NC(=O)CSc2nccn2Cc2ccc3c(c2)OCO3)cc1 | 2.57%
CCOc1cc2[nH]c(=O)n(Cc3ccc(C(=O)NCCCN4CCCC4=O)cc3)c(=O)c2cc1OCC | -26.6%
Cc1c(S(=O)(=O)NC(C)c2ccccc2)c(=O)n(C)c(=O)n1C (stereo not drawn) | -5.67%
CCOC(=O)c1cc2c(=O)n3ccccc3nc2n(CCCOC)c1=NC(=O)C(C)(C)Oc1ccc(Cl)cc1 | 6.81%
Cc1cc(NC(=O)C2CCC(CNS(=O)(=O)c3ccc(Br)s3)CC2)ccc1Br (stereo not drawn) | -4.58%
O=C(COC(=O)c1ncc(Cl)c(Cl)c1Cl)NCc1ccccc1 | 11.2%
CCCN(CCC)C(=O)C(Cc1ccccc1)NS(=O)(=O)c1ccc2c(c1)c(=O)n(C)c(=O)n2C (stereo not drawn) | 1.57%
CC(Oc1ccc(Cl)cc1)C(=O)Nc1ncccn1 (stereo not drawn) | -1.17%
Cc1cccc(C(C)C)c1NC(=O)C(NS(=O)(=O)c1cccc2nsnc12)c1ccccc1 (stereo not drawn) | -12.4%
Cc1cc(C)cc(NS(=O)(=O)c2ccc3[nH]cc(C(=O)N4CCCCC4)c(=O)c3c2)c1 | 1.5%
COc1ccc(NC(=O)C2(C)Cc3c(-c4ccc(C(N)=O)cc4)ccnc3O2)cc1 (stereo not drawn) | 32.9%
COc1ccc(NC(=O)CCc2nnc3n(CC(C)C)c(=O)c4ccccc4n23)cc1OC | -15.8%
CC(=O)Nc1ccc(C(=O)OCC(=O)Nc2ccc([N+](=O)[O-])cc2C(F)(F)F)cc1 | -34.7%
CCOC(=O)c1cccn1C1C(=O)N(Cc2ccc(OC)cc2)c2c(F)cccc21 (stereo not drawn) | -32%
CCN(Cc1ccncc1)C(=S)Nc1ccccc1C | 2.81%
COc1cc2c(cc1OC)C(=O)NCC(C)(C)O2 | -102% (active)
CCCn1c(NCc2ccccc2F)nc2ccccc21 | 49.2%
O=c1cc(O)c(-c2cccc(C(F)(F)F)c2)c(Cl)[nH]1 | -14.8%
C=CCC1(CC=C)CCCN1C(=O)c1cc(COc2ccc(-n3cncn3)cc2)on1 | -87.7% (active)
CCC1(CC)NC(=O)N(CC(=O)OCC(=O)NC(=O)c2ccccc2)C1=O | -39.9%

Compound | activity change, negative = inhibition
CCOC(=O)c1ccccc1NC(=O)c1sc2nc(-c3ccc(F)cc3)cn2c1C | -4.65%
CCOc1ccc(CCNC(=O)C2CCN(c3ccc(N4CCOCC4)nn3)CC2)cc1OCC | 2.74%
CCn1c(=O)c(=O)n(CC)c2cc(S(=O)(=O)N3CCc4ccccc43)ccc21 | -35.5%
O=C(NCc1ccccc1)C1CCN(S(=O)(=O)c2ccc3[nH]c(=O)ccc3c2)CC1 | 23%
COc1ccc(/C(N)=N/OC(=O)Oc2ccccc2)cc1 | 9.17%
Cc1cc(C)n(CCNCc2c(C(=O)N3C[C@@H](C)O[C@@H](C)C3)nc3ccc(Cl)cn23)n1 | 18.2%
CC1CN(C(=S)Nc2ccc(S(N)(=O)=O)cc2)CC(C)O1 (stereo not drawn) | 70.7%
CC(C)(C)c1ccccc1NC(=O)CN1C(=O)NC2(CCCC2)C1=O | 19.2%
COCC(C)N=CC1=C(O)CC(C)(C)CC1=O (stereo not drawn) | 36.9%
Cc1ccc(Nc2cc(C)nc3c(C)ccc([N+](=O)[O-])c23)cc1 | -65.6% (active)
CCc1n[nH]c(=S)n1/N=C/c1c[nH]c2ccc(Br)cc12 | -6.5%
COc1ccc(CC(=O)Nc2ccc3c(c2)CCC3)cc1S(=O)(=O)N1CCOCC1 | -10.6%
Cc1ccc(NC(=O)C(Cc2ccccc2)NS(=O)(=O)c2ccc3c(c2)oc(=O)n3C)cc1C (stereo not drawn) | 1.25%
CC(=O)Oc1ccc(N(C(C)=O)S(=O)(=O)c2ccc3ccccc3c2)cc1Br | -69.6% (active)
COc1ccc(NC(=O)C2CCCN(S(=O)(=O)c3cccc4nonc34)C2)cc1Cl (stereo not drawn) | -11.9%
CCOC(=O)c1c(-c2ccc(C)cc2C)csc1NC(=O)CSc1nnnn1C | -95.4% (active)
CCN(CCCNC(=O)c1c(C)oc2ncn(CC(C)C)c(=O)c12)Cc1ccccc1 | -5.33%
O=S(=O)(Nc1ccc2nc(-c3ccco3)[nH]c2c1)c1ccccc1 | 16.8%
CCOC(=O)c1sc(-c2cccc([N+](=O)[O-])c2)cc1N | 0.0939%
Cc1cc(C(=O)CCl)c(C)n1CC1COc2ccccc2O1 (stereo not drawn) | -96.1% (active)
O=C(NCc1ccc(Cl)cc1)C1CCN(S(=O)(=O)c2cccs2)CC1 | -33.3%
CCCCN(CC)C(=O)CN(C)S(=O)(=O)c1cccc2nsnc12 | 0.246%
